PubChem BioAssay (Tox21)
Results filed as inconclusive are left out. Where a call stands in place of a potency, no number is given. Values without a mark were called inactive. Activity calls are given as the source filed them. Unless noted, the call rests on the fitted dose curve; in most records, active means well fitted curve in the direction sought with a large enough effect in the repeat runs; inconclusive means weak or mixed curves; inactive means no such curve, though single readings can be large; an effect the other way counts as inactive or inconclusive.

Legend:
[1] = molecular target: Retinoic acid receptor RXR-alpha (Homo sapiens) (UniProt P19793); assay: qHTS assay to identify small molecule agonists of the RXR signaling pathway (AID 1159527; calls by dose curve; further: nearly all actives have a fitted effect of over 35% in size; further: potency means the concentration at half of the fitted maximal effect)
Sequence of Retinoic acid receptor RXR-alpha (Homo sapiens) (P19793 whole entry, looked up): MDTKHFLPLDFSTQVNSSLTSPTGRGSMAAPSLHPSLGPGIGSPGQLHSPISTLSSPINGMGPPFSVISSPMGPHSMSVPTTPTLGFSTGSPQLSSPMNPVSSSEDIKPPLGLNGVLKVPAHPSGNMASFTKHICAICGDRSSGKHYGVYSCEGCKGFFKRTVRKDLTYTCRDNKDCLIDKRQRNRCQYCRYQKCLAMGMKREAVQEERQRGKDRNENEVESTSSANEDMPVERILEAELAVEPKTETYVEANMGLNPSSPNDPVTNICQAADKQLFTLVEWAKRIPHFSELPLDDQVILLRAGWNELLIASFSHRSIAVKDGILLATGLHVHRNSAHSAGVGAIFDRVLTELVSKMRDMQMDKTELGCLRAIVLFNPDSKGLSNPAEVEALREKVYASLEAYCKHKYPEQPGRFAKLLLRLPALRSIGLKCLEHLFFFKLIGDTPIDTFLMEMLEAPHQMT
Outline: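 Agonist mode; 9-cis retinoic acid positive control. HEK 293T UAS-bla reporter cells, 2% charcoal-stripped FBS, 16 hr compound exposure at 37 C/5% CO2. LiveBLAzer B/G FRET substrate 2 hr RT; ex 405, em 460/530 nm.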

[2] = qHTS assay to identify small molecule agonists of the RXR signaling pathway - cell viability counter screen (AID 1159529); further: series mostly up to about 77 µM; nearly all actives have a fitted effect of over 50% in size
Outline: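 Luminescence from CellTiter-Glo (30 min, RT) measured viability in the same wells as the beta-lactamase reporter readout. Cells: GeneBLAzer RXR-alpha HEK 293T, 2% charcoal-stripped FBS. Compound exposure 16 hr, 37 C.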

[3] = qHTS assay to identify small molecule antagonists of the retinoid acid receptor (RAR) signaling pathway - cell viability counter screen (AID 1159551); further: nearly all actives have a fitted effect of over 35% in size
Outline: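 C3RL4 cells were seeded overnight at 37 C, then treated with compounds plus 1 uM (final) retinol for 6 h at 37 C. Viability was read as ATP by CellTiter-Glo luminescence after 30 min at room temperature.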

[4] = qHTS assay to identify small molecule antagonists of the retinoic acid receptor (RAR) signaling pathway (AID 1159552; further: nearly all actives have a fitted effect of over 50% in size)
Outline: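 Luminescence from a RARE luciferase reporter in C3RL4 cells served as read-out. Cells received compounds together with 1 uM final retinol and incubated 6 hr at 37 C before detection reagent was added for 30 min at room temperature.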

[5] = qHTS assay to identify small molecule agonists of the retinoic acid receptor (RAR) signaling pathway (AID 1159553); further: potency means the concentration at half of the fitted maximal effect
Outline: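 C3RL4 cells carrying a RARE luciferase reporter were plated overnight at 37 C, then exposed to compounds in DMSO for 6 hr at 37 C and 5% CO2. Luminescence was read 30 min after luciferase reagent addition at room temperature.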

[6] = qHTS assay to identify small molecule antagonists of the estrogen related receptor (ERR) signaling pathway from Tox21 library - cell viability counter screen (AID 1224834); further: nearly all actives have a fitted effect of over 30% in size
Outline: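 ERR reporter cells were plated 6 h before compound addition, then exposed to test compounds in DMSO for 17.5 h at 37 C. Viability was read as CellTiter-Fluor fluorescence after a 30-minute incubation at 37 C.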

[7] = molecular target: Luciferin 4-monooxygenase (Photinus pyralis) (UniProt P08659); assay: qHTS assay to identify small molecule inhibitors of firefly luciferase (AID 1224835); further: nearly all actives have a fitted effect of over 25% in size; further: potency means the concentration at half of the fitted maximal effect
Sequence of Luciferin 4-monooxygenase (Photinus pyralis) (P08659 whole entry, looked up): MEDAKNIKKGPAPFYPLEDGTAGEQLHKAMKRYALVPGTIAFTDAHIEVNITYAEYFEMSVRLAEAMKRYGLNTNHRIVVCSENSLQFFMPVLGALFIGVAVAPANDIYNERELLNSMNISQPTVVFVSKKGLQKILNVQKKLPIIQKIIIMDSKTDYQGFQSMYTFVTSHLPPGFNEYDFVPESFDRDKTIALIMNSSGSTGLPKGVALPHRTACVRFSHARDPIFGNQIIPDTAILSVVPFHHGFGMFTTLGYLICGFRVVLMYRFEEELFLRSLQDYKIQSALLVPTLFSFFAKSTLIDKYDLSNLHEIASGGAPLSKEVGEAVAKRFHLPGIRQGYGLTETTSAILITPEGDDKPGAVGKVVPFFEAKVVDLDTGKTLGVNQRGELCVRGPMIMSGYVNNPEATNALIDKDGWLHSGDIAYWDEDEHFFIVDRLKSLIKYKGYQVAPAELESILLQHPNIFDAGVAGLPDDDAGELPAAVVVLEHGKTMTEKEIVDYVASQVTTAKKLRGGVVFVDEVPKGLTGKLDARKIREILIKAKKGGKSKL
Outline: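 Quantitative HTS format; KM concentrations of both substrates. Purified P. pyralis FLuc activity quantified from luminescence images.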

[8] = qHTS assay to identify small molecule agonists of the constitutive androstane receptor (CAR) signaling pathway - cell viability counter screen (AID 1224836); further: series mostly up to about 92 µM; nearly all actives have a fitted effect of over 45% in size
Outline: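 Viability read-out: CellTiter-Fluor fluorescence after 23 h compound exposure at 37 C/5% CO2 in double-stable HepG2-CYP2B6-hCAR cells, with PK11195 present at 0.75 uM final; compounds tested in 15-point titration.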

[9] = qHTS assay to identify small molecule antagonists of the constitutive androstane receptor (CAR) signaling pathway - cell viability counter screen (AID 1224837); further: series mostly up to about 92 µM; nearly all actives have a fitted effect of over 45% in size
Outline: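 HepG2 cells stably expressing hCAR and a CYP2B6-2.2kb reporter were plated and pre-incubated 4 hr at 37 C/5% CO2, then given compounds at 15 concentrations plus 50 nM CITCO (final). After 23 hr, viability was read by CellTiter-Fluor fluorescence.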

[10] = molecular target: Nuclear receptor subfamily 1 group I member 3 (Homo sapiens) (UniProt Q14994); assay: qHTS assay to identify small molecule antagonists of the constitutive androstane receptor (CAR) signaling pathway (AID 1224838); further: nearly all actives have a fitted effect of over 40% in size
Sequence of Nuclear receptor subfamily 1 group I member 3 (Homo sapiens) (Q14994 whole entry, looked up): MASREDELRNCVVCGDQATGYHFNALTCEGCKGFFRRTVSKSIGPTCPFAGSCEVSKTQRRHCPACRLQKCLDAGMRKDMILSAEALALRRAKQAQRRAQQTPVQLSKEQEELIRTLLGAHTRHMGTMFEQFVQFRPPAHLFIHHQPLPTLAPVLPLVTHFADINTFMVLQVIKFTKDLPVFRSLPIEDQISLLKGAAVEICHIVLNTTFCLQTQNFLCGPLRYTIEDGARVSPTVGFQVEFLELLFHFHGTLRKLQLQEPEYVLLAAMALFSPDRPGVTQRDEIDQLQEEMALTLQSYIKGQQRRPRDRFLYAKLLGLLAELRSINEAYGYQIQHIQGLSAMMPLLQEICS
Outline: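 HepG2 cells stably co-transfected with hCAR and a CYP2B6-2.2kb luciferase reporter were seeded 4 h before compound addition at 15 concentrations. Cells were stimulated with 50 nM CITCO (final) for 24 h at 37 C; luciferase luminescence was then read.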

[11] = molecular target: Nuclear receptor subfamily 1 group I member 3 (Homo sapiens) (UniProt Q14994); assay: qHTS assay to identify small molecule agonists of the constitutive androstane receptor (CAR) signaling pathway (AID 1224839); further: nearly all actives have a fitted effect of over 15% in size; further: potency means the concentration at half of the fitted maximal effect;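 on activation: HepG2 cells stably carrying human CAR and a CYP2B6 luciferase reporter; series mostly up to about 92 µM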
Outline: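 Luminescence read-out (ONE-Glo, 30 min, room temperature) from double-stable HepG2-CYP2B6-hCAR cells exposed 24 h to 15-point compound series in presence of 0.75 uM PK11195 final.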

[12] = qHTS assay to identify small molecule antagonists of the estrogen related receptor signaling pathway with the pleiotropic PPARgamma coactivator (PGC) from Tox21 10K library - cell viability counter screen (AID 1224840; active means well fitted cell-killing curve with a large enough effect in the repeat runs, not every such curve was filed as active; further: nearly all actives have a fitted effect of over 40% in size)
Outline: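 PGC/ERR cells were seeded at 2,000 cells/well and left 6 hours at 37 C/5% CO2 before pin-tool addition of compounds in DMSO. After 17.5 hours at 37 C, CellTiter-Fluor was added and fluorescence read 30 minutes later.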

[13] = molecular target: Thyrotropin receptor (Homo sapiens) (UniProt P16473); assay: qHTS assay to identify small molecule agonists of the thyroid stimulating hormone receptor (TSHR) signaling pathway (AID 1224843; calls by dose curve; further: nearly all actives have a fitted effect of over 45% in size)
Sequence of Thyrotropin receptor (Homo sapiens) (P16473 whole entry, looked up): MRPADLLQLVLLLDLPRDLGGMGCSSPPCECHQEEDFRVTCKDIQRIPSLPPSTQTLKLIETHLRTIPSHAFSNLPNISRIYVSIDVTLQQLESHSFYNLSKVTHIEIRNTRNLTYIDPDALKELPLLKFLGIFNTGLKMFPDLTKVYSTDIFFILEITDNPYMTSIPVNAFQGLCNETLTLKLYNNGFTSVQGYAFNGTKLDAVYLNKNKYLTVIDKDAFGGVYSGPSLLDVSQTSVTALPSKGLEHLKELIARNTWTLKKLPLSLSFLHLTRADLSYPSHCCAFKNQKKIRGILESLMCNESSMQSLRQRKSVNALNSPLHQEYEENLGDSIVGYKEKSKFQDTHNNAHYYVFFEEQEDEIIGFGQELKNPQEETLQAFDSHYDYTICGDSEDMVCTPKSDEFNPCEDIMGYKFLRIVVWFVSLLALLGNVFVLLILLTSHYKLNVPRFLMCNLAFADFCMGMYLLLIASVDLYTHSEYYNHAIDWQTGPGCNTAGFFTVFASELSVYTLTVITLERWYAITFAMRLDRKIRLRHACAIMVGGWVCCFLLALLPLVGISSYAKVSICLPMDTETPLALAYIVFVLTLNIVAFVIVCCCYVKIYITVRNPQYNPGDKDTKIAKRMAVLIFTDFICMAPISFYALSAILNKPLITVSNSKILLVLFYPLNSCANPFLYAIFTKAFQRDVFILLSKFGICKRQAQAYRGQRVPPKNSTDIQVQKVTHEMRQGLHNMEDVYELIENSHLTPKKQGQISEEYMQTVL
Outline: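 Cell line HEK293 with TSHR; density 800/well. Exposure 30 min RT. Readout HTRF cAMP (cAMP-d2/anti-cAMP-cryptate), 1 h RT before reading.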

[14] = qHTS assay to identify small molecule agonists of the hypoxia (HIF-1) signaling pathway - cell viability counter screen (AID 1224844; calls by dose curve; further: nearly all actives have a fitted effect of over 50% in size)
Outline: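 HRE-bla ME-180 cells in medium with 0.5% dialyzed FBS were preincubated 5 hrs at 37C, exposed to compounds for 17 hrs, then viability was read as CellTiter-Glo luminescence after 30 min at room temperature, in the reporter wells.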

[15] = qHTS assay to identify small molecule agonists of H2AX (AID 1224845; active means well fitted activation curve with a large enough effect in the signal ratio in the repeat runs, not every such curve was filed as active; the % refers to the signal ratio)
Outline: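 Wild-type CHO-K1 cells plated overnight, then exposed 3 hr at 37C to compounds at 15 concentrations (0.76% DMSO). Lysed, then HTRF anti-pH2AX(S139)-cryptate/anti-H2AX-d2 detection after 24 hr at room temperature; emissions 665 and 620 nm.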

[16] = qHTS assay to identify small molecule agonists of the hypoxia (HIF-1) signaling pathway (AID 1224846; active means well fitted activation curve with a large enough effect in the signal ratio in the repeat runs, not every such curve was filed as active; the % refers to the signal ratio)
Outline: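 HRE-bla ME-180 cells (beta-lactamase reporter under hypoxia response element) were plated at 2,000 cells/well in medium with 0.5% dialyzed FBS, rested 5 hrs, then given compounds in DMSO for 17 hrs at 37C, 5% CO2. Reporter induction was read with CCF4-AM FRET substrate.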

[17] = qHTS assay to identify small molecule agonists of H2AX - cell viability counter screen (AID 1224847; calls by dose curve; further: top concentration of the series differs between compounds; nearly all actives have a fitted effect of over 30% in size)
Outline: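 CHO-K1 wt, 1000 cells/well, o/n 37C; cpds 15 conc, 3 h 37C, 0.76% DMSO; CellTiter-Glo, 30 min RT, luminescence.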

[18] = qHTS assay to identify small molecule antagonists of the estrogen related receptor signaling pathway with the pleiotropic PPARgamma coactivator (PGC) from Tox21 10K library (AID 1224841; call rule not given here; further: series mostly up to about 92 µM; actives are mostly falling curves and most rising ones were filed inactive; nearly all actives have a fitted effect of over 50% in size)
Outline: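 PGC/ERR reporter cells were seeded at 2,000 cells/well and held 6 hours at 37 C/5% CO2 before pin-tool addition of compounds in DMSO. After 18 hours at 37 C, One-Glo was added and luminescence read after 30 minutes at room temperature.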

[19] = qHTS assay to identify small molecule agonists of the estrogen related receptor signaling pathway with the pleiotropic PPARgamma coactivator (PGC) from Tox21 10K library (AID 1224842); further: nearly all actives have a fitted effect of over 15% in size
Outline: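 PGC/ERR reporter cells (NTP line) were seeded 2,000 per well, rested 6 h at 37 C/5% CO2, then pin-dosed with compounds in DMSO for 18 h at 37 C; luciferase read by One-Glo luminescence after 30 min at room temperature.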

[20] = qHTS assay to identify small molecule antagonists of the estrogen related receptor (ERR) signaling pathway from Tox21 library (AID 1224848); further: nearly all actives have a fitted effect of over 50% in size
Outline: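 Screening used an ERR reporter line supplied by NTP, exposed for 18 h at 37 C to library compounds delivered in DMSO. Signal was luciferase luminescence developed with ONE-Glo at room temperature for 30 min.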

CCCc1ccc(O)cc1
Potency [1]: inactive
outcome [2]: inactive
outcome [3]: inactive
outcome [4]: inactive
Potency [5]: inactive
outcome [6]: inactive
Potency [7]: inactive
outcome [8]: inactive
outcome [9]: inactive
Potency [10]: inactive
Potency [11]: inactive
outcome [12]: inactive
outcome [13]: inactive
outcome [14]: inactive
outcome [15]: inactive
outcome [16]: inactive
outcome [17]: inactive

OC1(c2ccc(Cl)cc2)CCNCC1
Potency [1]: inactive
outcome [2]: inactive
outcome [3]: inactive
outcome [4]: inactive
Potency [5]: inactive
outcome [6]: inactive
Potency [7]: inactive
outcome [8]: inactive
outcome [9]: inactive
Potency [10]: inactive
Potency [11]: inactive
outcome [12]: inactive
outcome [13]: inactive
outcome [14]: inactive
outcome [15]: inactive
outcome [16]: inactive
outcome [17]: inactive

CCC(C)C(=O)OCCc1ccccc1 (configuration not stated)
Potency [1]: 43.6 µM (active)
outcome [2]: inactive
outcome [3]: inactive
outcome [4]: inactive
Potency [5]: inactive
outcome [6]: inactive
Potency [7]: 50.2 µM (active)
outcome [8]: inactive
outcome [9]: inactive
Potency [10]: inactive
Potency [11]: inactive
outcome [12]: inactive
outcome [13]: inactive
outcome [14]: inactive
outcome [15]: inactive
outcome [16]: inactive
outcome [17]: inactive

CCCCCc1cccc(=O)o1
Potency [1]: inactive
outcome [2]: inactive
outcome [3]: inactive
outcome [4]: inactive
Potency [5]: inactive
outcome [6]: inactive
Potency [7]: inactive
outcome [8]: inactive
outcome [9]: inactive
Potency [10]: inactive
Potency [11]: inactive
outcome [12]: inactive
outcome [13]: inactive
outcome [14]: inactive
outcome [15]: inactive
outcome [16]: inactive
outcome [17]: inactive

c1ccc2c(CC3=NCCN3)cccc2c1
Potency [1]: inactive
outcome [2]: inactive
outcome [3]: inactive
outcome [4]: inactive
Potency [5]: inactive
outcome [6]: inactive
Potency [7]: inactive
outcome [8]: inactive
outcome [9]: inactive
Potency [10]: inactive
Potency [11]: inactive
outcome [12]: inactive
outcome [18]: inactive
outcome [19]: inactive
outcome [14]: inactive
outcome [15]: inactive
outcome [17]: inactive
Potency [20]: inactive

ONc1ccccc1
Potency [1]: inactive
outcome [2]: inactive
outcome [3]: inactive
outcome [4]: inactive
Potency [5]: 24.1 µM (active)
outcome [6]: inactive
Potency [7]: 22.2 µM (active)
outcome [8]: inactive
outcome [9]: inactive
Potency [10]: inactive
Potency [11]: 60.5 µM (active)
outcome [12]: inactive
outcome [18]: inactive
outcome [14]: inactive
outcome [15]: inactive
outcome [16]: inactive
outcome [17]: inactive
Potency [20]: inactive

COCCc1ccccn1
Potency [1]: inactive
outcome [2]: inactive
outcome [3]: inactive
outcome [4]: inactive
Potency [5]: inactive
outcome [6]: inactive
Potency [7]: inactive
outcome [8]: inactive
outcome [9]: inactive
Potency [10]: inactive
Potency [11]: inactive
outcome [12]: inactive
outcome [13]: inactive
outcome [14]: inactive
outcome [15]: inactive
outcome [16]: inactive
outcome [17]: inactive

CC(=O)OC1CCCCC1C(C)(C)C (configuration not stated)
Potency [1]: inactive
outcome [2]: inactive
outcome [3]: inactive
outcome [4]: inactive
Potency [5]: inactive
outcome [6]: inactive
Potency [7]: inactive
outcome [8]: inactive
outcome [9]: inactive
Potency [10]: inactive
Potency [11]: inactive
outcome [12]: inactive
outcome [14]: inactive
outcome [15]: inactive
outcome [16]: inactive
outcome [17]: inactive
